PubChem BioAssay AID1159580 (chemical genetic matrix, 2015)
About 2,000 (36%) of roughly 5,500 compounds were called active. Roughly 18% stayed inconclusive and do not appear here. Cut-off read from the data, not from the text of the source: active = normalized growth mostly below about 0.91 (no sharp cut-off); inconclusive = no clear call, values can overlap the other calls; inactive = mostly above about 0.92. Some of the results follow.

Experiment: chemical genetic growth profiling, strain panel (AID 1159580);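 note: tested at 20 µM; growth read once vehicle control cultures reached saturation at 30 °C; 1 = growth at the plate median or of vehicle wells; lower values mean less growth of the strain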
Conditions: S. cerevisiae deletion strains, growth OD

Measured: normalized growth

COc1ccc(CN2CSC(=S)N(Cc3ccc(OC)cc3)C2)cc1
inactive: locus YAR019C, strain CDC15, stronger effect = lower value 0.952 | locus YBL105C, strain PKC1, stronger effect = lower value 0.98 | locus YBR135W, strain CKS1, stronger effect = lower value 0.972 | locus YBR136W, strain MEC1, stronger effect = lower value 0.968 | locus YBR160W, strain CDC28, stronger effect = lower value 0.974 | locus YDL017W, strain CDC7, stronger effect = lower value 0.981 | locus YDL028C, strain MPS1, stronger effect = lower value 0.951 | locus YDL101C, strain DUN1, stronger effect = lower value 0.992 | locus YDL108W, strain KIN28, stronger effect = lower value 0.955 | locus YDL132W, strain cdc53, stronger effect = lower value 0.966 | locus YDL214C, strain PRR2, stronger effect = lower value 0.937 | locus YDR052C, strain DBF4, stronger effect = lower value 0.975 | locus YDR054C, strain cdc34, stronger effect = lower value 0.961 | locus YDR226W, strain ADK1, stronger effect = lower value 0.961 | locus YDR477W, strain SNF1, stronger effect = lower value 0.958 | locus YER123W, strain YCK3, stronger effect = lower value 0.891 | locus YER133W, strain GLC7, stronger effect = lower value 0.946 | locus YFL009W, strain cdc4, stronger effect = lower value 0.957 | locus YFL029C, strain CAK1, stronger effect = lower value 0.95 | locus YFR003C, strain YPI1, stronger effect = lower value 0.967 | locus YFR019W, strain FAB1, stronger effect = lower value 0.961 | locus YFR028C, strain CDC14, stronger effect = lower value 0.957 | locus YGR040W, strain KSS1, stronger effect = lower value 0.947 | locus YGR052W, strain FMP48, stronger effect = lower value 0.996 | locus YGR092W, strain DBF2, stronger effect = lower value 0.864 | locus YHR030C, strain SLT2, stronger effect = lower value 0.97 | locus YHR079C, strain IRE1, stronger effect = lower value 0.908 | locus YHR082C, strain KSP1, stronger effect = lower value 0.999 | locus YHR205W, strain SCH9, stronger effect = lower value 0.891 | locus YIL147C, strain SLN1, stronger effect = lower value 0.95 | locus YJL095W, strain BCK1, stronger effect = lower value 0.981 | locus YJL128C, strain PBS2, stronger effect = lower value 0.952 | locus YJL157C, strain FAR1, stronger effect = lower value 0.954 | locus YJR016C, strain ILV3, stronger effect = lower value 0.965 | locus YJR066W, strain TOR1 (second series), stronger effect = lower value 0.94 | locus YJR066W, strain TOR1, stronger effect = lower value 0.998 | locus YKL048C, strain ELM1, stronger effect = lower value 0.958 | locus YKL067W, strain YNK1, stronger effect = lower value 0.954 | locus YKL101W, strain HSL1, stronger effect = lower value 0.94 | locus YKL193C, strain SDS22, stronger effect = lower value 0.964 | locus YKL203C, strain TOR2, stronger effect = lower value 0.989 | locus YLR113W, strain HOG1, stronger effect = lower value 0.91 | locus YLR133W, strain CKI1, stronger effect = lower value 0.961 | locus YLR403W, strain SFP1, stronger effect = lower value 0.927 | locus YML070W, strain DAK1, stronger effect = lower value 0.935 | locus YMR001C, strain CDC5, stronger effect = lower value 0.978 | locus YMR205C, strain PFK2 (second series), stronger effect = lower value 0.945 | locus YMR277W, strain FCP1, stronger effect = lower value 0.97 | locus YNL006W, strain LST8, stronger effect = lower value 0.945 | locus YNL020C, strain ARK1, stronger effect = lower value 0.94 | locus YNL161W, strain CBK1, stronger effect = lower value 0.987 | locus YNL183C, strain NPR1, stronger effect = lower value 0.951 | locus YNL207W, strain RIO2, stronger effect = lower value 0.964 | locus YNL222W, strain SSU72, stronger effect = lower value 0.966 | locus YNL307C, strain MCK1 (second series), stronger effect = lower value 0.905 | locus YOL078W, strain AVO1, stronger effect = lower value 0.967 | locus YOL136C, strain PFK27, stronger effect = lower value 0.956 | locus YOR061W, strain CKA2, stronger effect = lower value 0.939 | locus YOR119C, strain RIO1, stronger effect = lower value 0.985 | locus YOR231W, strain MKK1, stronger effect = lower value 0.937 | locus YOR329C, strain SCD5, stronger effect = lower value 0.979 | locus YPL031C, strain PHO85, stronger effect = lower value 0.95 | locus YPL153C, strain RAD53, stronger effect = lower value 0.931 | locus YPL204W, strain HRR25, stronger effect = lower value 0.931 | locus YPL209C, strain IPL1, stronger effect = lower value 0.966 | locus YPL256C, strain CLN2, stronger effect = lower value 0.953 | locus YPR025C, strain CCL1, stronger effect = lower value 0.98 | locus YPR106W, strain ISR1, stronger effect = lower value 0.983 | locus YPR111W, strain DBF20, stronger effect = lower value 0.979 | strain NNK1, stronger effect = lower value 0.984 | strain TSCII, stronger effect = lower value 0.964
